The test has as its system RARg homodimer (NR concentration 270 nM). The test can be described thus: PBM binding z-score (relative to random genomic background probes); higher = stronger binding; sequences stand for … in GC…GCGATTGACAGCGTAGAATGAAGG
The essentials:
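Ligand-free nuclear receptor dimers were applied to custom Agilent 4×180K protein-binding microarrays whose double-stranded probes carried direct-repeat seeds, single-nucleotide variants, half-site ablations and random human genomic background sequences in 34-nt variable regions. Incubation lasted 1 h. Binding z-scores were computed against the random background probes from regression-normalized fluorescence.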
Consider CCTGCTAGGGCAATGGTCAGCTAAAGCAGCTCGC, for which the PBM binding z-score worked out at 0.604.
The result for ATCGAAAGGTCGTGAGGTGAGTCTACAGAAAGGC reads 3.92; that for CCTAGCACGCCAGGGTCACTCAAGCATTTCGCTT, 2.18; that for TCATATAAGTAAAAGGTGAAAGTCGGTGTGGTAA, 0.831.
For the sequence AGTCAAAGTTCATCTAGGCAACGTAAGATATGCT, the PBM binding z-score is 6.04.
Sequence ACTATTAGTTGACTTAGGGCAACCCATACGACGC came in with a PBM binding z-score of 1.04.
Sequence CCTCGGTGGACAACAGGAGGTCAGAGCTGCCAGA came in with a PBM binding z-score of 1.73.
CGAACTAGGTCAGGGACAGTGAATCTCCGCACGC returned a PBM binding z-score of 3.51.
The result for TCGAGTAGGTTAGACGGGGCATTCAGCCAACATA reads 0.0787; that for CCTTACGGGTCACCGACAGGTTATAGCATTTGGA, 5.55.
The sequence GCTGCTAGGTCAACTGATGTTCAGCTAAAGCTCG returned a PBM binding z-score of 5.51.
Turning to TCTTATAGGTAAAAGGTGAAAGTCGGTGTGGTAA, the PBM binding z-score was 0.977.
The sequence ACTAGCAGGCCAAGTCTGGGTCACTCAAACAAAG showed a PBM binding z-score of 1.48.
Consider ATCTCTAGGAAAAGATAGTTCAGTGAATGCAAAT, for which the PBM binding z-score turned out to be 0.556.
The same measure for ACTAGCAGGCCAAGTTTGGGTCACTCAGACAAAG: 1.41; for AACTCTAGGTAAAGATAGTTCAGTGAATGCAAAT: 0.642; for GCTAGCAGGCCATTTGGTTCACTCAATGACGGGC: -0.168.
The result for ATCGAAAGGCCGACGAGGTGAGTATACACCGTTT reads 1.08; that for TCTGTTAGTTGAAGGGCAACCGACGAGTCCGTTT, 0.708.
Turning to CCTACTGGGCCACGAAACGTCATTGATTCAGTGA, the PBM binding z-score was 0.105.
The sequence TCGAGTAGGTTAGGGGCATGCAGAATGGCGTCGA gave a PBM binding z-score of 0.462.
Turning to CCTACTGGGCCAAAGCTCATTGATTCCAATGCTC, the PBM binding z-score was -0.172.
TCTTGTAGAGCAACAGGAGGTTAAGAAAGATCGA came in with a PBM binding z-score of 0.0354.
The sequence TCTTGTAGATCAAGCAGGTTAAGGAAGCCTGAGT displayed a PBM binding z-score of -0.28.
The result for CCTAGCAGGCCAATCTGGGTCACTAAAGGCTTGA reads 1.17.
Sequence CCTTACGGGTCACTCCAGATTATAGCATCGGAGT gave a PBM binding z-score of 3.98.
The same measure for CGTCCAAGGTCAAGGTCAGTTAAAGAGACTCGAA: 7.72.
As for CCTGCTGGGCCAAGGTCATTGATCAGTCAAAGCA, the PBM binding z-score stood at 2.93.
The result for TCGAGTAGGTTACCAATGGGGCAGTCAGCTTTCT reads 0.257; that for AGTCTAAGTTCACTAGGTAACGTAAGATTCAGCT, 3.69; that for CAAACTAGGTGACGAAAGGTCAAAGTCGAATGAC, 6.26.
Sequence CCTTGTTGGTCAGGAGGTCACACACCGGATATGA showed a PBM binding z-score of 4.32.
ATCTCTAGGTAACAAGTCCAGTGAAAGAGAGGAC returned a PBM binding z-score of 0.722.
The same measure for GCTAGTTGGTCAGTAAAAGGTCACACATCGGTCG: 4.73; for GGAACGAGGGCGTTCGAGTTGATAGCATGGCGAT: 0.202.
In turn, CTACCAAGGTGAACAACGTCGTTGATTACTATTC had a PBM binding z-score of 0.962.
The sequence CGAACTAGGTCAGAACAGGACAGTGGAGGATGAT yielded a PBM binding z-score of 3.32.
On to GCTGCTAGGTCTACTGATGGTCAGCTAAAGCTCG, for which the PBM binding z-score is -0.555.
In turn, CAAACTAGGTCATGGTCAAAGTCGGTTTGTGCCA displayed a PBM binding z-score of 4.77.
Regarding ATCGAAAGGCCGTGAGGTGAGTATACAGAAAGGC, the PBM binding z-score is 1.42.
